Experimental findings from PubChem BioAssay (NCATS) are described below.

Records with an inconclusive call do not appear. A number with no mark means an inactive call. Activity calls are given as the source filed them. The call rests on the fitted dose curve; in most records, active means well fitted cell-killing curve with a large enough effect; inconclusive means small, poorly fitted or top-dose-only effect; inactive means flat fitted curve, though single readings scatter.
On the % scale 0 is the no-effect control and ±100 the full control effect; potency means the concentration at half of the fitted maximal effect.

This assay is described as follows: HepG2 cells viability qHTS for Zika virus inhibitors (AID 1347168). To be noted: Zika counter-screen; series mostly up to 45.9 µM; activity change, negative = cytotoxicity: at the top concentration. An excerpt: Avindra Nath, Ph.D., National Institute of Neurological Disorders and Stroke (NINDS), Bethesda, MD
Radhakrishnan Padmanabhan, Ph.D., Georgetown University (GU), Washington D.C.
Zika Virus causes congenital defects, including microcephaly and is associated with Guillain-Barre syndrome, eningoencephalitis and myelitis in infected adult. […] Using a target-based approach, we hope to establish a screening paradigm to uncover novel, cell-active NS2B-NS3 protease (Zika Virus) specific inhibitors from NCATS' collection of small molecules using qHTS.
Four assay panel was created to identify potential Zika Virus inhibitors. Namely, (1) GU unlinked NS2B-NS3 AMC tagged protease qHTS, (2) GU unlinked NS2B-NS3 Rhodamine tagged protease qHTS, (3) NINDS linked NS2B-NS3 AMC tagged protease qHTS, (4) NINDS linked NS2B-NS3 Rhodamine tagged protease qHTS. Identified inhibitors were screened against the Vero and HepG2 cell viability assays using CellTiter Glo to exclude cytotoxic compounds.
Early Translation Branch (ETB)
National Center for Advancing Translational Sciences (NCATS), Rockville, MD
National Institute of Health (NIH), Bethesda, Maryland
Vero and HepG2 Cell Viability Assay:
Vero and HepG2 cell cytotoxicity were determined using a luminescent readout with CellTiter Glo reagent (Promega, Madison, WI), which is based on measuring the ATP content within cells. Briefly, 4 microL of Vero or HepG2 cells at 2.5 x 10^5 cells/mL in DMEM containing 4% FBS were dispensed into 1536-well solid bottom tissue treated white plate using a Multidrop Combi dispenser (Thermo Scientific). Plates were incubated at 37 degrees C, 95% humidity, and 5% CO2 overnight to allow for cell attachment. Compounds were dissolved in DMSO at different concentrations and transferred via pintool (Wako Automation), for a final concentration of 0.029 µM - 57 microM. Plates were again incubated for 24 to 48 hours, followed by a 2 microL addition of CellTiter Glo. Finally, plates were incubated for 30 minutes at 37 degrees C and 5% CO2 before being read on a ViewLux (Perkin Elmer) for luminescence.
As to `COc1c2occc2cc2ccc(=O)oc12`, the Potency result is “inactive”.
Same read-out and setting: the result for `O=C(O)c1cn(-c2ccc(F)cc2)c2cc(N3CCNCC3)c(F)cc2c1=O` reads “inactive”.
As to `Cc1nc(-c2ccc(OCC(C)C)c(C#N)c2)sc1C(=O)O`, the “activity change, negative = cytotoxicity” value is 0.868%.
Turning to `C=C(c1ccc(C(=O)O)cc1)c1cc2c(cc1C)C(C)(C)CCC2(C)C`, the Potency result was “inactive”.
As for `CN(C)c1ccc(O)c2c1C[C@H]1C[C@H]3[C@H](N(C)C)C(=O)C(C(N)=O)=C(O)[C@@]3(O)C(=O)C1=C2O`, the “activity change, negative = cytotoxicity” value was 0.673%.
Same read-out and setting: the result for `Oc1ccc(-c2nc(-c3ccc(F)cc3)c(-c3ccncc3)[nH]2)cc1` reads -6.82%.
As to `CC(C)C[C@H](NC(=O)[C@H](Cc1ccccc1)NC(=O)c1cnccn1)B(O)O`, the Potency is 0.0466 µM (active).
As for `COc1cc2c(cc1OC)C1CC(=O)C(CC(C)C)CN1CC2` (stereo not drawn), the “activity change, negative = cytotoxicity” value was -8.13%.
The same measure, in the same setting: the result for `CN(C)C(=O)[C@H](O)[C@H](Cc1ccccc1)NC(=O)c1cc2cc(Cl)ccc2[nH]1` reads 1.46%; that for `Cc1c(OCC(F)(F)F)ccnc1CS(=O)c1nc2ccccc2[nH]1` (stereo not drawn), -1.45%.
On to `Cc1nc(Nc2ncc(C(=O)Nc3c(C)cccc3Cl)s2)cc(N2CCN(CCO)CC2)n1`, for which the Potency was 79.4 µM (active).
For `CC(C)c1ccc2c(c1)c(SC(C)(C)C)c(CC(C)(C)C(=O)O)n2Cc1ccc(Cl)cc1`, the “activity change, negative = cytotoxicity” value is -5.27%.
Take `S=c1nc[nH]c2nc[nH]c12`: the Potency entry was “inactive”.
